Source: PubChem BioAssay
An excerpt weighted towards active compounds, which were near 3.8% of everything screened.
A549 tox: counter-screen for Nrf2 inhibitors: cytotoxicity in A549 cells. A549 ARE-Fluc cells, CellTiter-Fluor viability, 18-24 h. Potency, µM (top dose mostly 46 µM), without a hit: at the top dose activity change, negative = cytotoxicity, most hits filed as inhibitors. 390,000 compounds, 0.16% hits. AID 504648; further: on the % scale 0 is the no-effect control and ±100 the full control effect
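A549 ARE-Fluc cells in 5% FBS OPTI-MEM, 5000 cells/well, rested 2 h then exposed to compounds in concentration-response for 18-24 h at 37 °C. Viability by CellTiter-Fluor fluorescence (Ex 405/Em 525) after 30 min; luciferase luminescence (BugLite, 15 min, RT) read afterwards.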
ATXN2 expr inh: inhibitors of ATXN2 expression; HEK-293 ATXN2-luciferase reporter, luminescence, 24 h; Potency, µM (series often up to 57 µM), for the others: at the highest dose activity change, negative = inhibition, most hits filed as inhibitors; 360,000 compounds, 0.72% hits; further: on the % scale 0 is the no-effect control and ±100 the full control effect; nearly all actives have a fitted effect of over 55% in size
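ATXN2-luciferase reporter cells (luciferase flanked by upstream and downstream ATXN2 gene portions) were treated 24 h at 37 °C with compounds at up to 57 uM. SteadyGlo luminescence gave expression; GF-AFC fluorescence gave viability.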
HepG2 tox-1: counter-screen for TGF-b inhibitors: cytotoxicity in HepG2 cells. HepG2 CAGA-GFP viability, ATP luminescence, 18 h. Potency, µM (top dose mostly 46.1 µM), without a hit: at the highest dose activity change, negative = cytotoxicity, hits mostly cytotoxic. 410,000 compounds, 0.76% hits. AID 588856
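CellTiter-Glo luminescence gave cytotoxicity after 18 hours at 37 degrees C. The cells were HepG2 CAGA-GFP in 1% FBS DMEM, stimulated with 500 pg/mL TGF-beta after compound addition. %Activity was normalised to no-cell wells (complete cell-killing) and DMSO (no toxicity), and curves were fitted and classified.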
TGFb SMAD3 inh: blocks TGF-b signaling. 410,000 compounds, 1.2% hits. HepG2 CAGA-GFP TGF-b/SMAD3 reporter, GFP fluorescence, 18 h; TGF-beta stimulated, 500 pg/mL final. Potency, µM (series often up to 46.1 µM), without a hit: top-dose activity, negative = inhibition, hits mostly inhibitors; further: on the % scale 0 is the no-effect control and ±100 the full control effect; nearly all actives have a fitted effect of over 65% in size
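Cell-based qHTS in HEPG2 carrying a CAGA-GFP Smad reporter; compounds added before 500 pg/mL final TGF-beta, 18 h incubation at 37 degrees C, GFP fluorescence quantified per cell by imaging cytometry.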
Nrf2 inh: blocks Nrf2 signaling | A549 ARE-Fluc reporter, luciferase luminescence, 18-24 h | Potency, µM (top dose mostly 46 µM), for the others: at the top dose activity change, negative = inhibition, usual class: inhibitors | 360,000 compounds, 2.1% hits | AID 504444; further: on the % scale 0 is the no-effect control and ±100 the full control effect; nearly all actives have a fitted effect of over 60% in size
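Cells were seeded and rested 2 h, then exposed to compounds for 18-24 h. CellTiter-Fluor was read first as a viability measure. BugLite was added 15 min before the final luminescent read of ARE-luciferase activity in A549 cells.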
ATXN viability: cell viability loss in ATXN counter-screen; S2 cells (HEK-293 line with an ATXN2-luciferase reporter) viability, CellTiter-Fluor protease fluorescence, 24 h; Potency, µM (top dose mostly 56.7 µM), hits mostly cytotoxic; 400,000 compounds, 0.49% hits; AID 651635; further: nearly all actives have a fitted effect of over 40% in size
TGFb CAGA inh: confirmation of TGF-b signaling inhibitors in HepG2 reporter cells; 1,600 compounds, 63% hits; AID 720534; shares compounds with TGFb SMAD3 inh; Potency, µM (highest dose often 46.1 µM), inactives show top-dose activity, negative = inhibition, usual class: inhibitors; HepG2 CAGA-GFP TGF-b reporter, GFP fluorescence, 18 h; cells stimulated with TGF-beta, 500 pg/mL; further: on the % scale 0 is the no-effect control and ±100 the full control effect; nearly all actives have a fitted effect of over 65% in size
HepG2 tox-2: HepG2 cytotoxicity, TGF-b inhibitor counterscreen | shares compounds with TGFb SMAD3 inh | HepG2 CAGA-GFP viability, ATP luminescence, 18 h; cells stimulated with TGF-beta, 500 pg/mL | Potency, µM (series often up to 46.1 µM), for inactives: top-dose activity, negative = cytotoxicity, hits mostly inhibitors | 1,600 compounds, 27% hits; further: on the % scale 0 is the no-effect control and ±100 the full control effect; nearly all actives have a fitted effect of over 70% in size
CCL64 TGFb inh: orthogonal confirmation of TGF-b inhibitors in CCL64 cells | CCL64 CAGA-GFP reporter, TGF-b stimulated, GFP fluorescence, 18 h | Potency, µM (series often up to 46.1 µM), for the others: at the top dose activity, negative = inhibition, usual class: inhibitors | AID 720536 | shares compounds with TGFb SMAD3 inh | 1,600 compounds, 41% hits; further: nearly all actives have a fitted effect of over 65% in size
TGFb COP inh: TGF-b inhibition validated with COP promoter; shares compounds with TGFb SMAD3 inh; HepG2 COP-GFP TGF-b reporter, GFP fluorescence, 18 h; cells stimulated by added recombinant TGF-beta; Potency, µM (series often up to 46.1 µM), for inactives: at the top dose activity, negative = inhibition, actives largely listed as inhibitors; 1,600 compounds, 3% hits; AID 720537; further: nearly all actives have a fitted effect of over 70% in size
* marks the source's active call; other numbers are inactive results; i = inactive; ? = inconclusive; . = no result shown. The call rests on the fitted dose curve; in most records, active means well fitted curve in the direction sought with a large enough effect; inconclusive means small, poorly fitted or top-dose-only effect, or another doubt; inactive means no such curve, though single readings can be large; an effect the other way counts as inactive or inconclusive. Potency means the concentration at half of the fitted maximal effect.

SMILES	A549 tox	ATXN2 expr inh	HepG2 tox-1	TGFb SMAD3 inh	Nrf2 inh	ATXN viability	TGFb CAGA inh	HepG2 tox-2	CCL64 TGFb inh	TGFb COP inh
Cc1c(C(=O)NCc2ccc(C(C)C)cc2)sc(=O)n1Cc1ccc(S(=O)(=O)N(C)C)cc1	.	-21.6%	-10.7%	0.6%	.	i	.	.	.	.
O=C(Nc1ccc(F)cc1)Nc1cc(OCC(F)(F)F)cc(OCC(F)(F)F)c1	-26.6%	11.2µM*	8.91µM*	3.98µM*	?	?	6.51µM*	?	7.31µM*	46.9%
Cc1ccccc1NCc1ccc(O)c2ncccc12	?	?	-40.9%	10µM*	?	i	?	?	5.8µM*	25.7%
O=C(Nc1cc2c(oc1=O)CCCC2=O)c1ccc(Cl)cc1	-0.1%	-0.9%	-19.4%	-22.5%	?	i	.	.	.	.
COc1ccc(OC)c2sc(NC(=O)CCS(=O)(=O)c3ccccc3)nc12	-8.8%	0.0%	21.4%	?	?	?	2.31µM*	16.4µM*	4.61µM*	-2.9%
COc1ccc(C=C(C(C)=O)C(=O)c2ccccc2)cc1	.	-19.1%	-23.3%	-8.8%	.	i	.	.	.	.
CCOC(=O)C1CCCN(C(=O)Cc2ccc(C)cc2)C1 (stereo not given)	7.2%	-16.2%	4.2%	10µM*	17.3%	i	-7.2%	-2.0%	23.9%	-9.8%
O=C(Cn1c2ccccc2c(=O)c2ccccc21)N/N=C/c1cc([N+](=O)[O-])ccc1N1CCCCCC1	-8.6%	?	5.5%	7.1%	-4.1%	?	.	.	.	.
Nc1c(-c2cccc([N+](=O)[O-])c2)nc2ccccn12	-5.3%	35.5%	-40.6%	-5.9%	19.4%	i	.	.	.	.
COc1ccc(NC(=O)CCCSc2nc(-c3ccco3)cc(C(F)(F)F)n2)cc1OC	-17.4%	-30.6%	-4.4%	?	20.6µM*	?	?	-10.8%	-27.8%	3.1%
CC1(C(=O)Nc2ccc3c(c2)OCO3)CCN1Cc1cccc2c1OCO2 (stereo not given)	.	-24.5%	3.5%	-7.6%	.	?	.	.	.	.
O=C(NCCc1nnc2n1CCN(Cc1ccc3c(c1)CCO3)CC2)c1ccco1	.	.	.	.	.	i	.	.	.	.
O=C(CCC(=O)c1ccc(F)cc1)Nc1cccc(S(=O)(=O)Nc2cccc(Cl)c2)c1	-3.3%	0.0%	-28.0%	12.6µM*	-26.4%	i	?	?	?	19.4%
O=C1NC(Cc2ccc(O)cc2)c2nc3cc(F)c(F)cc3c(=O)n2-c2cc3ccccc3cc21 (stereo not given)	.	?	-19.7%	15.8µM*	.	.	?	?	?	62.3%
CCc1ccccc1N1CCN(S(=O)(=O)c2cc(OC)ccc2OC)CC1	-8.8%	10.1%	-2.8%	?	?	i	25.9µM*	?	?	26.8%
CC(=O)N1C[C@@H](CO)[C@@H](N(C)C(=O)C2CCCCC2)C[C@H]1c1ccccc1	.	7.3%	-13.4%	1.6%	.	i	.	.	.	.
CCOc1ccc(NC(=O)NC(C)c2c(-n3cccc3)sc3c2CCN(CC)C3)cc1 (stereo not given)	-3.1%	.	-14.5%	?	18.1%	.	.	.	.	.
CCOc1cc(/C=C2\COc3ccccc3C2=O)cc(Br)c1OCC(=O)N(C)C	-2.6%	22.4µM*	12.6µM*	3.55µM*	-18.6%	.	16.4µM*	?	14.6µM*	?
NNC(=O)c1[nH]c2ccc([N+](=O)[O-])cc2c1-c1ccccc1	-5.0%	.	-23.5%	3.55µM*	?	i	?	-19.4%	?	-14.2%
COc1ccc(C)cc1NC(=O)Nc1cccc(-c2noc(C)n2)c1	-2.4%	-28.9%	-28.6%	-13.7%	.	i	.	.	.	.
C/C=N/NC(=O)CCNC(=O)c1ccccc1	10.7%	1.2%	-6.2%	-1.0%	-12.0%	i	.	.	.	.
N#C/C(=N\Nc1ccc(Cl)c(Cl)c1)C(=O)C1CC1	?	-19.2%	-28.9%	7.08µM*	-21.3%	.	2.31µM*	6.51µM*	6.51µM*	63.7%
OCCCn1c(CCCNc2nc(-c3cccc(Br)c3)cs2)nc2cc(Cl)c(N3CCCCC3)cc21	?	0.0%	-8.0%	10µM*	?	?	13µM*	-23.1%	?	36.7%
CC(=Nc1ccccc1)C1=C(O)C(Cc2ccccc2)NC1=O (stereo not given)	-12.9%	21.4%	0.8%	?	?	?	?	-7.0%	3.26µM*	-17.0%
OCc1ccc(O)c2ncccc12	?	?	-18.3%	12.6µM*	?	i	6.51µM*	?	?	14.9%
COc1ccc(-c2[nH]c(-c3cc(OC)c4c(c3)OCO4)nc2-c2ccccc2)cc1	?	-18.0%	3.8%	?	23.1µM*	i	13µM*	?	?	35.6%
CCOc1cc(/C=N/Nc2nc3ccccc3[nH]2)cc(Br)c1OCC(=O)N(C)C	-11.3%	?	17.7%	8.91µM*	18.4µM*	?	11.6µM*	?	?	20.2%
